According to PubChem BioAssay (EPA / NIEHS):
Inconclusive results are not listed. Calls of active or inactive are those of the source. The calls were made as follows, unless noted: active = hit-call score of the fitted dose curve at least 0.9, where 1 is the maximum; inactive = score below 0.9.

Assays:
[1] = CCTE_Shafer_MEA_dev_spike_duration_mean: CCTE's Neural Network Formation Assay for Mean Spike Duration, Shafer Lab (AID 2284051);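 also: mean network spike duration pooled as area under curve over DIV 5 to 12 recordings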;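 as to AC50: potency for a decrease in mean network spike duration versus DMSO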
Outline: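 Readout is the average length of network spikes, clustered firing across electrodes, summed over DIV 5, 7, 9 and 12 as area under the curve. Neurons from rat cortex developed networks on MEA plates under continuous 12-day exposure.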

[2] = CCTE_Shafer_MEA_dev_network_spike_duration_std: CCTE's Neural Network Formation Assay for Standard Deviation of Network Spike Duration, Shafer Lab (AID 2284052);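 also: area under curve of spike duration SD across recording days 5 to 12; hits are decreases in network spike duration SD versus DMSO vehicle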
Outline: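 Read-out is the trapezoidal area-under-the-curve across recordings made on days 5, 7, 9 and 12, fitted in the negative direction against DMSO baseline. Neurons were primary rat cortical cells treated from day 0, with treatment renewed at each feed.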

[3] = CCTE_Shafer_MEA_dev_per_network_spike_spike_number_mean: CCTE's Neural Network Formation Assay for Mean Number of Spikes in a Network Spike, Shafer Lab (AID 2284053);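 as to AC50: fitted as decrease in spikes per network spike relative to DMSO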
Outline: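 Continuous twelve-day exposure of developing rat cortical networks grown over 16 microelectrodes per well; spontaneous firing is captured at four time points, and the per-network-spike spike number is integrated over development by trapezoidal AUC.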

[4] = CCTE_Shafer_MEA_dev_per_network_spike_spike_percent: CCTE's Neural Network Formation Assay for Percent of Spikes in a Network Spike, Shafer Lab (AID 2284054)
Outline: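 Read-out: percent of spikes falling in a 0.05 s window at network-spike peak, from spontaneous MEA recordings on days 5, 7, 9 and 12; trapezoidal AUC; loss of signal versus DMSO. Rat cortical cultures, compound present throughout.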

[5] = CCTE_Shafer_MEA_acute_AB: CCTE's Alamar Blue Assay for Cytotoxicity in the Neural Acute Assay, Shafer Lab (AID 2284069; active = hit-call score of the fitted dose curve at least 0.9, where 1 is the maximum;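 also: active compounds lower the viability signal compared with DMSO wells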)
Outline: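 Metabolic activity in chemically exposed rat cortical neurons (MEA cultures, day 13/15 post-plating) measured via CellTiter Blue resazurin reduction, 544/590 nm fluorescence; fitted relative to DMSO, with signal loss indicating reduced viability.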

[6] = CCTE_Shafer_MEA_acute_LDH: CCTE's Lactate Dehydrogenase Assay for Cytotoxicity in the Neural Acute Assay, Shafer Lab (AID 2284086; active = hit-call score of the fitted dose curve at least 0.9, where 1 is the maximum;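 also: active means LDH release rises above DMSO vehicle level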)
Outline: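 Medium collected from MEA wells of primary rat cortical cultures (DIV 13 or 15) immediately after 40 min chemical exposure is assayed spectrophotometrically for lactate dehydrogenase activity. Endpoint fitted in positive direction versus DMSO.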

[7] = CCTE_Shafer_MEA_dev_mutual_information_norm: CCTE's Neural Network Formation Assay for Mutual Information Normalization, Shafer Lab (AID 2284091);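 as to AC50: mutual information between electrodes summarised as area under curve across four recording days; potency is for a decrease in mutual information relative to DMSO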
Outline: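 Neurons from rat cortex were seeded at 1.5 x 10^5 cells/well onto PEI-coated MEAs in a laminin drop, then exposed to compound from day 0 for twelve days. Network recordings on four days gave mutual information, summarised by AUC relative to DMSO.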

[8] = CCTE_Shafer_MEA_dev_correlation_coefficient_mean: CCTE's Neural Network Formation Assay for Mean Correlation Coefficient, Shafer Lab (AID 2284093);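 as to AC50: well mean pairwise spike train correlation integrated as AUC over recording days 5 to 12; potency fitted for loss of correlation relative to DMSO vehicle wells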
Outline: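 Read-out: well-mean correlation coefficient of spike trains between electrode pairs, collapsed over four recording days as trapezoidal area-under-the-curve. Developing rat cortical neuron networks grown on MEAs received test chemical continuously from plating.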

DIO2 (gene 1734) = experiment: CCTE_GLTED_hDIO2: CCTE's human Deiodinase 2 (DIO2) Inhibition Assay, Great Lakes Toxicology and Ecology Division (GLTED) Lab (AID 2284050; active = hit-call score of the fitted dose curve at least 0.9, where 1 is the maximum)
Outline: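 Inhibition is judged by reduced iodide release: uninhibited human DIO2 frees iodide from substrate over 3 h, measured afterward by Sandell-Kolthoff colorimetry. Iodinated chemicals or nitrite, iron and thiocyanate may interfere.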

[9] = CCTE_Shafer_MEA_dev_LDH: CCTE's Lactate Dehydrogenase Assay for Cytotoxicity in the Neural Network Formation Assay, Shafer Lab (AID 2284068; active = hit-call score of the fitted dose curve at least 0.9, where 1 is the maximum;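 also: exposure for twelve days from plating with re-dosing on DIV 5 and 9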)
Outline: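 Cytotoxicity companion to network-formation recordings: rat cortical neurons received compound over 12 days of development, re-dosed at DIV 5 and 9 feeds. Viability was inferred from LDH enzyme activity relative to DMSO.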

[10] = IUF_NPC1b_proliferation_BrdU_72hr: Leibniz Research Institute for Environmental Medicine (IUF) 72-hour Neural Progenitor Cell Bromodeoxyuridine (BrdU) Proliferation Assay (NPC1b) (AID 2284207)
Outline: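 Luminescent BrdU ELISA measured DNA synthesis during the last 16 h of a 72 h exposure of primary human neural progenitor spheres grown with EGF and FGF. Signal was fitted relative to DMSO controls.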

[11] = IUF_NPC1a_proliferation_area_72hr: Leibniz Research Institute for Environmental Medicine (IUF) 72-hour Neural Progenitor Cell Proliferation Area Assay (NPC1a) (AID 2284208)
Outline: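 Single 0.25–0.35 mm human fetal neural progenitor spheres in proliferation medium with EGF and FGF, exposed 72 h from plating without renewal at 37C, pH 7.2-7.6. Sphere area growth measured by automated phase-contrast imaging, relative to DMSO.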

[12] = IUF_NPC1_viability_72hr: Viability Assessment at 72 hours in the Leibniz Research Institute for Environmental Medicine (IUF) Neural Progenitor Cell Proliferation Assay (NPC1) (AID 2284209)
Outline: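 Spheres of primary human neural progenitors were plated singly in proliferation medium and treated for 72 h. Mitochondrial reduction of resazurin was then measured by fluorescence and analysed against DMSO controls.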

[13] = CCTE_Shafer_MEA_dev_AB: CCTE's Alamar Blue Assay for Cytotoxicity in the Neural Network Formation Assay, Shafer Lab (AID 2284083; active = hit-call score of the fitted dose curve at least 0.9, where 1 is the maximum;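 also: twelve days of exposure from plating with re-dosing on DIV 5 and 9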)
Outline: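 Fluorescent resazurin reduction serves as the viability read-out, with DMSO as negative control and baseline. Cells were primary rat cortical neurons grown on MEA plates and dosed from day 0 to day 12, treatment renewed on DIV 5 and 9.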

[14] = CCTE_Mundy_HCI_Cortical_Synap_Neur_Matur_NeuriteSpotCountPerNeuriteLength: CCTE's Synaptogenesis and Neurite Maturation Assay in rat cortical cells for Neurite Spot Count per Neurite Length, Mundy Lab (AID 2284210)
Outline: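 Read-out: synaptophysin puncta counted along MAP2-stained neurites, normalised to neurite length, by automated high-content imaging. Rat cortical cells; AraC DIV 5; chemical dosing DIV 7; termination DIV 12. DMSO baseline.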

[15] = CCTE_Mundy_HCI_Cortical_Synap_Neur_Matur_BPCount: CCTE's Synaptogenesis and Neurite Maturation Assay in rat cortical cells for Branch Point Count, Mundy Lab (AID 2284211)
Outline: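 HCI read-out of branch points from MAP2/synaptophysin/Hoechst immunofluorescence; rat cortical cultures, AraC DIV 5, dosing DIV 7, fixed DIV 12; fit in positive direction vs DMSO baseline.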

[16] = CCTE_Mundy_HCI_Cortical_NOG_NeuriteCount: CCTE's Neurite Outgrowth Assay in rat cortical cells for Neurite Count, Mundy Lab (AID 2284212);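 also: cells fixed about two days after chemical exposure began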
Outline: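 Rat cortical primary cells; compound added 2 h post-plating, 1/10 dilution of working solution. Anti-betaIII-tubulin/AF488 ICC; ArrayScan neurite count vs DMSO.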

[17] = CCTE_Mundy_HCI_Cortical_NOG_NeuriteLength: CCTE's Neurite Outgrowth Assay in rat cortical cells for Neurite Length, Mundy Lab (AID 2284213);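 as to AC50: neurites imaged about 48 to 50 h after chemical exposure began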
Outline: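 First, rat primary cortical cells were plated and, 2 h later, given test chemical as a 1/10 dilution. Finally, βIII-tubulin immunostaining enabled automated imaging of neurite length.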

[18] = CCTE_Mundy_HCI_Cortical_Synap_Neur_Matur_NeuriteLength: CCTE's Synaptogenesis and Neurite Maturation Assay in rat cortical cells for Neurite Length, Mundy Lab (AID 2284214)
Outline: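 Cultures of rat primary cortical cells received chemical at DIV 7 and were fixed at DIV 12, after glial arrest with AraC at DIV 5. Neurite length was measured by automated imaging of MAP2 immunofluorescence.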

[19] = CCTE_Mundy_HCI_Cortical_Synap_Neur_Matur_NeuriteSpotCountPerNeuron: CCTE's Synaptogenesis and Neurite Maturation Assay in rat cortical cells for Neurite Spot Count per Neuron Count, Mundy Lab (AID 2284215)
Outline: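 Rat primary cortical cultures given AraC at DIV 5, dosed from DIV 7 to DIV 12 with media change. Fixed, stained for MAP2, synaptophysin and Hoechst; neurite-associated synaptophysin puncta per neuron quantified by high-content imaging versus DMSO.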

Measured: AC50

Clc1ccccc1C(c1ccccc1)(c1ccccc1)n1ccnc1
inactive: [1] | [2] | [3] | [4] | [5] | [6] | [7] | [8]

OC12N=C(c3ccccc3)SC1Cc1cc(Cl)ccc12 (stereo not given)
inactive: [5] | [6]
active: DIO2 (gene 1734) 72.5 µM

COc1cc(C(=O)NC2CCN(C)CC2)ccc1Nc1ncc2c(n1)N(C1CCCC1)CC(F)(F)C(=O)N2C
inactive: [5] | [6]

CN(C[C@@H](CC[N+]12CCC(C3CCCCC3)(CC1)CC2)c1ccc(Cl)c(Cl)c1)C(=O)c1cc(C(F)(F)F)cc(C(F)(F)F)c1
active: DIO2 (gene 1734) 37.8 µM | [5] 20 µM
inactive: [6]

Cc1cc2c(cc1C(F)(F)F)N(C(=O)Nc1ccc(Oc3cccnc3C)nc1)CC2
inactive: [5] | [6]

CC(C)(c1cc(Br)c(O)c(Br)c1)c1cc(Br)c(O)c(Br)c1
active: DIO2 (gene 1734) 48.6 µM
not listed: [6] | [13] | [14] | [15] | [16] | [17] | [18] | [19]
inactive: all other assays above

O=c1[nH]sc2ccccc12
inactive: [5] | [6]

CC/C(=C(/CC)c1ccc(O)cc1)c1ccc(O)cc1
inactive: [2] | [5] | [13] | [14]
active: [1] 15 µM | [3] 5.65 µM | [4] 3.87 µM | [9] 19.5 µM | [7] 0.864 µM | [8] 5.98 µM | [15] 8.64 µM | [16] 22.6 µM | [17] 23.7 µM | [18] 9.46 µM | [19] 14.3 µM

O=CCCCC=O
active: DIO2 (gene 1734) 91.3 µM

CN(C)c1ccc(C(=C2C=CC(=[N+](C)C)C=C2)c2ccc(N(C)C)cc2)cc1
active: DIO2 (gene 1734) 134 µM | [5] 11.2 µM | [6] 7.76 µM

CC[C@@H]1C[C@H](N(Cc2cc(C(F)(F)F)cc(C(F)(F)F)c2)C(C)=O)c2cc(C(F)(F)F)ccc2N1C(=O)OC(C)C
inactive: [5]

CC1=CC(=O)/C(=C(/C)O)C(=O)O1
inactive: [5] | [6]

O=C1O[C@H]([C@@H](O)CO)C(O)=C1O
active: [10] 0.215 µM
not listed: [4] | DIO2 (gene 1734) | [9]
inactive: all other assays above

CC(C)(C)c1csc(-c2cc3cc(OCc4ccccc4CC(=O)O)ccc3o2)n1
active: DIO2 (gene 1734) 120 µM

NC(=O)c1nc(-c2cccc(-c3cc(F)ccc3OCC(F)(F)C(F)(F)F)c2)n[nH]1
inactive: [5] | [6]
active: DIO2 (gene 1734) 100 µM
